Most compounds without a hit are left out; they make up all but 11% or so of the library.
Lmaj promast = inhibitors of Leishmania major promastigote growth | 200,000 tested, 9% active | Leishmania major promastigotes, resazurin fluorescence viability | inhibition, % at 10 µM; in the data active = inhibition above about 50%;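 also: promastigotes grown with compound for 44 hours at 28 °C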
Insulin prom up = MIN6 insulin promoter up-regulation; MIN6 insulin promoter-GFP reporter, high-content imaging; hits give high values; AID 1625; z-score at 5 µM; 190,000 tested, 0.3% active;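 active = z-score above 3 at 5 µM with at least 500 cells counted in the well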
Insulin prom inh = TRM-6 insulin promoter activity inhibition | TRM-6 cells (human fetal islet line), insulin promoter-eGFP reporter, imaging; reporter expression induced with tamoxifen | inhibition, % at 2 µM | 130,000 tested, 0.9% active | AID 1273;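 active = inhibition above the mean plus 3 SD, with well images judged a real hit on visual review, cut at about 60% in these data, passing the limit was not always enough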
WT yeast gro inh = growth inhibition of WT yeast, mitochondrial fusion screen. mitochondrial fusion phenotypic screen, WT strain. inhibition, % at 10 µM. 190,000 tested, 2.1% active; in the data active = inhibition above about 58%; tested in S. cerevisiae
Autophagy HCS = autophagy modulation, high-content screen; MEF GFP-LC3 puncta imaging; test concentration mostly 10 µM; calls only at 10 µM (by protocol); 190,000 tested, 0.98% active;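 active = percentage of spot-positive cells more than 3 SD above its plate mean, without a fluorescence outlier flag or 80% toxicity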;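 also: spot-positive cell cutoff set from DMSO-treated cells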
Starred values were filed as active, the others as inactive; i = inactive; ? = inconclusive; . = not tested or not shown; + = active, no number.

SMILES	Lmaj promast	Insulin prom up	Insulin prom inh	WT yeast gro inh	Autophagy HCS
CCn1c(SCC(=O)Nc2ccc3c(c2)c2ccccc2n3CC)nnc1-c1cnccn1	99*	-0.16	-5	22	i
O=S(=O)(Cc1ccccc1)N1CCN(C2Cc3ccccc3C2)CC1	52*	1	3	6	i
CN1CCN(C(=S)c2cn(Cc3ccc(Br)cc3)c3ccccc23)CC1	53*	-0.29	-33	79*	i
COc1cccc(OCCCCCN2CCOCC2)c1	99*	0.07	-82	14	i
COc1cccc(CC(NC(C)=O)C(=O)NC2CCN(S(=O)(=O)c3ccc(F)cc3)CC2)c1OC (centres undefined)	-4	-0.1	-12	-14	i
C/C(=N\NC(=S)Nc1cccc(C)c1)c1cc2ccccc2o1	90*	0.34	.	44	i
CCOC(=O)c1[nH]c(C)c(C(=O)Nc2ccc(F)cc2)c1C	-6	-0.05	.	-4	i
O=C(NNC(=O)C1CCN(Cc2cccc(F)c2)CC1)c1cccc(Cl)c1	64*	0.26	-12	3	i
CCOCC(=O)Nc1cc(C(F)(F)F)ccc1Oc1cccc(Br)c1	9	-0.35	.	66*	i
CC(NC(=S)Nc1ccc([N+](=O)[O-])cc1)c1ccncc1 (centres undefined)	-4	0.01	.	-11	i
Cc1cccc(N2C(=O)CC(SC(=Nc3ccccc3)Nc3ccccc3)C2=O)c1 (centres undefined)	37	0.18	3	24	i
COc1ccc(-n2cc(-c3ccc(C)cc3)[n+]3c2SCC3)cc1	100*	?	43	-1	i
CN(C)Cc1ccccc1Sc1cccc2ccccc12	97*	-0.35	-8	24	i
Cc1cccc(C(=O)N[C@H](C(=O)OCC(=O)NC2CCS(=O)(=O)C2)C(C)C)c1 (some centres undefined)	-3	.	0	2	i
CCCn1c(SCC(=O)Nc2nc(C)cs2)nnc1-c1cccnc1	9	.	75*	-5	i
COc1ccc(NC(=O)C2CC(=O)N/C(=N/N=C/c3ccco3)S2)cc1 (centres undefined)	.	0.32	.	.	.
O=C1CN(C(=O)c2ccc(Br)o2)C(c2ccc(F)cc2)c2cc(Cl)ccc2N1 (centres undefined)	94*	-0.17	.	11	i
O=C(CSc1nnc(-c2cccs2)o1)Nc1cccc(S(=O)(=O)N2CCCCC2)c1	51*	1.7	-62	-19	i
CS(=O)(=O)Nc1ccc(C2=NN(C(=O)c3ccco3)C(c3ccccc3)C2)cc1 (centres undefined)	68*	-0.61	4	-14	i
O=C(CCCCCn1c(=S)[nH]c2cc3c(cc2c1=O)OCO3)N1CCN(Cc2ccccc2)CC1	-9	-0.43	?	11	i
COc1cc(S(=O)(=O)Nc2ccc(C)cc2)ccc1N=Cc1c(C)c(C#N)c(=O)n(C)c1O	-2	0.14	.	-24	i
CC/C(Cc1ccccc1)=N\NC(=O)c1cc([N+](=O)[O-])cc([N+](=O)[O-])c1	59*	0.04	-140	2	i
CSCc1nnc(NC(=O)c2ccc(S(=O)(=O)N(CC(C)C)CC(C)C)cc2)o1	79*	0.24	-100	72*	i
COc1ccc(F)cc1C(=O)C1CCCN(Cc2ccc(Oc3ncccn3)cc2)C1 (centres undefined)	21	-0.31	.	-2	i
O=C(CSC(=S)N1CCCCC1)N1N=CCC1c1ccccc1 (centres undefined)	51*	0.47	-14	2	i
SMILES	Lmaj promast	Insulin prom up	Insulin prom inh	WT yeast gro inh	Autophagy HCS
CC(C)(C)n1nnnc1C(c1cccs1)N(Cc1cccnc1)Cc1ccccc1Cl (centres undefined)	100*	0.19	29	74*	i
N=c1n(CCN2CCCCC2)c2ccccc2n1CC(O)c1ccc(Cl)c(Cl)c1 (centres undefined)	100*	-1.6	-21	-11	+
COc1ccc(N2CCN(c3cc(C)c4ccc(C)cc4n3)CC2)cc1	-4	-0.36	7	24	i
S=C(N/N=C/c1ccccc1)N1CCOCC1	17	-0.19	17	22	i
O=C(Nc1nnc(-c2ccco2)o1)c1ccc2ccccc2c1	69*	-0.05	-4	52	i
Cc1cc(C(=O)OCc2nnc(-c3ccccc3)o2)c(C)n1-c1ccccc1	-2	-1.9	4	11	i
Nc1nc(SCC(=O)Nc2ccc(Cl)c(S(=O)(=O)N3CCOCC3)c2)n[nH]1	.	-0.53	.	.	.
OCCN1CCN(CC(O)COc2ccc(-c3ccccc3)cc2)CC1 (centres undefined)	96*	-1.1	.	40	i
O=S(=O)(NCC(c1ccco1)N1CCN(c2ccccc2)CC1)c1ccc(F)cc1 (centres undefined)	6	0.42	.	-11	i
CC(Oc1ccc(Cl)cc1Cl)c1ccnc2nc(N3CCOCC3)nn12 (centres undefined)	10	-1.1	.	75*	i
CNC(=O)c1ccc(CNC(=O)OCc2ccccc2)cc1	-4	-0.75	15	5	i
COc1ccc(CN(CCC#N)C(=S)NC(=O)c2ccccc2)cc1	60*	-0.28	.	-7	i

From PubChem BioAssay
